From the supplement of paper PMC11417369
Whole data set: some 25,000 sequences, median “ln(normalized median fluorescence intensity)” near 9.3, cut for the highest 2% near 10. Shown is part of a subset that was picked to be rich in the highest values.

Tested on: PF3D7_0420300 AP2 domain 1 (GST-tagged)
Assay: gcPBM binding intensity (ln(normalized median fluorescence intensity)); higher = stronger DNA binding
In short: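 GST-tagged P. falciparum DNA-binding domains produced in E. coli were incubated for 1 h on an Agilent 4 × 180k array of primer-extended double-stranded 36-bp intergenic genomic probes with negative controls. Binding intensity is the highest Masliner-normalised natural-log median intensity across replicate spots of either probe orientation, with bound protein detected by Alexa488 anti-GST antibody at 488 nm.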

| Sequence | gcPBM binding intensity (ln) |
| --- | --- |
| GTTTATATATTATAAAGTACATATGAATTTAATAAT [XGTACX_site3601] | 9.01 |
| ACCATACATACATACACACACACACGCATATTTATA [CACACA_site7386] | 10.4 |
| CGTGGGAGCAGACACACACACACACCCATATATATA [CACACA_site334] | 10.1 |
| AATATAATATAATATAGTACGTAAAAATATTATACA [XGTACX_site2170] | 9.47 |
| TTTAAAAGATAAAACACACATACTAATAAAAAACAA [CACACA_site2556] | 9.71 |
| TTATATATTAAGAAATGTACGAAAAAAAAAATTATA [XGTACX_site3893] | 9.2 |
| TTTTGCGAAAAAAGGTGTACTGTAAATATATTGAGG [XGTACX_site8941] | 9.09 |
| GATAATACATAAATTTATAAGTGGAAGAATAAATAA [CACACA_negctrl_site698] | 9.32 |
| GAAGGAAATAATAGTAGTACAAATGGTAAGAAATAT [XGTACX_site5845] | 9.7 |
| AAAAAAAAAAAAAGTACACACTTTTGCGTACAAGTA [CACACA_site5672] | 9.32 |
| TATGTGAATATAATCACACACAATACGGAAAGAGAC [CACACA_site7311] | 10.2 |
| CCCACAGACGGACACACACACACACCGACACATATA [CACACA_site4356] | 10.2 |
| AATTTAAAAGAAAAAGAAAAATAATAAACAGAAGCA [XGTACX_negctrl_site503] | 9.68 |
| AAAAAATCAAAACACACACACACACTAGAAAAAAAA [CACACA_site4909] | 10.3 |
| TACCCACTAAAATACACACACACACCCACATATATA [CACACA_site6141] | 10.2 |
| AAAAAAAAAAAAAACACACATACATACATACATATA [CACACA_site4121] | 9.74 |
| TTTACAAAAAATTATACACACACGTACAGATAAATA [CACACA_site4678] | 9.89 |
| AATATATAGCTAAAAACACACAAATATATACGCATA [CACACA_site3608] | 9.69 |
| AATACACGCAGACACACACACAAAAAAAAAAAAAAA [CACACA_site6384] | 9.61 |
| ATAAATAAAGGACACACACACACACTAATAAAAAAA [CACACA_site8840] | 10.3 |
| GTTATAGAAGCATTCACACACACACGGACATACACA [CACACA_site6801] | 10.1 |
| CCTTTATATTATAAAAGTACATAATATTTTATAAGT [XGTACX_site1629] | 8.96 |
| CACACCCACAGACACACACACACATATATAATATAT [CACACA_site594] | 10.2 |

| Sequence | gcPBM binding intensity (ln) |
| --- | --- |
| CATATACATAGACACACACACACATAAATAAATATA [CACACA_site6749] | 10.1 |
| ACATATACATATATATGTACATAAATATATATATAT [XGTACX_site8630] | 9.17 |
| AAAAATAAAAATTGCACACTAAAAAATTACGCACGA [CACACA_site3418] | 9.59 |
| ATTATAATTACTCTAGTGCATTATAAATATGAATAA | 8.93 |
| GAAATACCGGAAAGCAAACACACATTTTAAAACCAT [CACACA_site3861] | 9.68 |
| TATATACAGAAACACACACACACATATATATATATA [CACACA_site2247] | 10.1 |
| AGCACAGACGGACACACACACATATATATATATATA [CACACA_site4341] | 9.88 |
| AAAAAAAAAAAAAACATACACACAAATATATACATA [CACACA_site4010] | 9.67 |
| ATAAAAAAAAGAAAAACACACACATATATATATATA [CACACA_site8243] | 9.61 |
| ATATATTTTTTCTTAACACACATATATAAAATAAAA [CACACA_site3500] | 9.24 |
| TATTAATACAGACACACACACACACCCAATAAAATA [CACACA_site243] | 10.1 |
| TACACAAGCAGACACACACACATATATATATATATA [CACACA_site1270] | 9.72 |
| AAATACTGATTTGGTTGTACATGTGCACTATATAAC [XGTACX_site3795] | 9.35 |
| AGTAACTAATTAAATGCATGTCGATATATATTATAT [TGCATGCA_site1038] | 9.35 |
| AACTTGTATTTATACACACACACACTGTCTTTTTTT [CACACA_site7009] | 10.3 |
| TGTATTAACAAAAAGGTGCGGATATATATAAAAAAT [GTGCAC_site9473] | 9.61 |
| CCAAACAAAAAAAAAAGTACATAAAACACCTATTTG [XGTACX_site5645] | 9.46 |
| TAATAACTACAAAAAAAAAAGAAAAATAGAAAAAGG [CACACA_negctrl_site1102] | 9.55 |
| TATTAATACGGACACACACACACACTAGATAAAATA [CACACA_site4295] | 10.2 |
| ATTTATTCATTTGGGTGTACTATTTAAAAAAAACAA [XGTACX_site498] | 9.18 |
| CATTTTAAAACAGACACACACCAAAAAAAAAAAAAA [CACACA_site6259] | 9.4 |
| AAAACATACATATATACACACATATATATATATATA [CACACA_site1852] | 9.57 |
| TGTAATAAATAGTACACACACACATATATATATATT [CACACA_site1388] | 9.94 |

| Sequence | gcPBM binding intensity (ln) |
| --- | --- |
| CATTCAAACAAAAAAAGTACTCATCACATAATATAT [XGTACX_site1251] | 9.44 |
| TAATATAACAAAAAAATAAAATAAAATAAAAAATAA [CACACA_negctrl_site109] | 9.35 |
| AATATACATAACAAGGTGCAAAAAATATTGTTCATA [GTGCAC_site9499] | 9.5 |
| TGATTCATTGATAAGGGTACATTTATAATTATGATA [XGTACX_site6319] | 9.02 |
| AATAGTAAAAGATATACACACACCAAAAAATATAAT [CACACA_site5293] | 9.99 |
| AGATAAAAAAAGTACACACACACATATATTTATATA [CACACA_site7437] | 10.1 |
| TTAATTTTTAGAAGAACACACACATATATATTATGA [CACACA_site7969] | 9.59 |
| ATTTATATATATCATACACACTAATATGTATATTAT [CACACA_site5816] | 9.42 |
| TTTATATTATAATATAATAATGATCTTAATTTTTTT [XGTACX_negctrl_site100] | 8.91 |
| AACATATAAAAATGTGCACACACACCCATATATATA [CACACA_site1525] | 9.97 |
| AAAAAAAATATGAAAACACACATATATAAATAAATA [CACACA_site113] | 9.55 |
| TATGCACCCAGACACACACACACAACTAAAAAATAA [CACACA_site2567] | 9.96 |
| AATATAAATGTGATTACACACAACAGATTTAAATGG [CACACA_site4802] | 9.53 |
| ATATTAACTTTTATTACACACTCTCAACTTTTATTT [CACACA_site6176] | 9.72 |
| TTTTGTTATATTCAATATTTATATATTATAAATATA [CACACA_negctrl_site1705] | 9.11 |
| ATAAAGCACACCGACACACACATATATATATATATA [CACACA_site1047] | 9.8 |
| GAAATGGGTAAACATACACACACACCGATATATATA [CACACA_site8610] | 9.93 |
| AAAATATAATATAATGCACACATAAACAAAAAAAAA [CACACA_site8161] | 9.78 |
| AAAAAAAAAAAACACACACACACACCGAAATATATA [CACACA_site4261] | 10.2 |
| AGAAAAAAAAAACACACACACACACCCTCAATATAA [CACACA_site39] | 10.1 |
| AATGAACTCACGAGCACACACACACCGATATATATA [CACACA_site4710] | 10 |
| GTACATAGGTATAGCACACACAAATGTAGGTATTTT [CACACA_site4049] | 9.65 |
| AATACATACAGACACACACACACATATAAATAAATA [CACACA_site7642] | 10.2 |

| Sequence | gcPBM binding intensity (ln) |
| --- | --- |
| CACATACACATACACATACACACGCATAGAAACATA [CACACA_site2136] | 9.79 |
| TATATTGCCCTTCACACACACACATATATATATATA [CACACA_site2492] | 10.3 |
| CATATAAATATATATACACACACACCGTAATACATA [CACACA_site9158] | 10.2 |
| ACATATACAAGACACACACACAACGTTTTAATAAAT [CACACA_site7017] | 10.2 |
| TATAAAATGACTATATATAATATTAAAAAAAAAAAA [TGCATGCA_negctrl_site387] | 9.11 |
| CACAAAAAGAAACACACACACATATATATTTATTAT [CACACA_site3646] | 10.1 |
| AAATAGAAAAAATATACACACACTTATTAAATAAAA [CACACA_site3313] | 9.86 |
| AGTATACTCGGACACACACACACATATATATATATA [CACACA_site5031] | 10.2 |
| CACCCACTAATAAACACACACATATATATATATATA [CACACA_site389] | 9.62 |
| CAATTTATAAAGAAAACACACATATACCTATATACA [CACACA_site6710] | 9.55 |
| TATTTTATAATTTACCGTACATTAATTGTATTATTA [XGTACX_site5722] | 9.33 |
| AGTATACATATATATACACACATATATATATATATA [CACACA_site300] | 9.42 |
| CAGTAGTATATACTATGTACATATTTATATTATATT [XGTACX_site4964] | 9.22 |
| TATATATGTAGACGTTGTACTTTTTTGTAAGTTTAA [XGTACX_site5638] | 9.13 |
| CATATACACGAACACACACACATATAAATAAATATA [CACACA_site6379] | 10.1 |
| AACATAATAAAAATGGATATAATTCAAAGTTTGTAA [TGCATGCA_negctrl_site529] | 9.25 |
| AATATAAACACAAACACACACATATATATATATATA [CACACA_site4307] | 9.68 |
| AAAAATAAAGGATATACACACTAATTATATATATAT [CACACA_site5550] | 9.51 |
| CACACGCACGAACACACACACATATAAATATAAATA [CACACA_site6299] | 9.92 |
| CATACATACATACATACACACATACCTATATTTATA [CACACA_site6769] | 9.79 |
